SMN2 splice enh – increases expression of the SMN2 splice variant | AID 1458 | 210,000 tested, 2.8% active | Potency, µM (series often up to 46.1 µM), without a hit: at the highest dose activity change, positive = activation, usual class: activators | HEK293 SMN2-luciferase splicing reporter, luminescence, 30-36 h; note: % of control where 0% means no effect; nearly all actives have a fitted effect of over 55% in size
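qHTS luciferase splicing reporter: luminescence rises when SMN2 exon 7 is included in transfected HEK293 cells. Compound exposure lasted 30-36 h at 37C, with 4.5 mM final sodium butyrate as control, followed by a ONE-Glo read.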
NPC1 prom act – activates the NPC1 promoter; Huh7 NPC1 promoter luciferase reporter, 24 h; Potency, µM (titrated, usually from 9.22 µM), for the others: at the highest dose activation, actives largely listed as activators; 320,000 tested, 2.4% active; AID 485313; note: % of control where 0% means no effect; nearly all actives have a fitted effect of over 60% in size
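Luminescence from an NPC1 promoter-driven luciferase reporter in stably transfected Huh7 cells was measured after 24 h compound treatment at 37 °C, followed by 10 min ambient incubation with luciferase detection reagent.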
Rab9 prom act – activates the Rab9 promoter; Huh7 Rab9 promoter-luciferase reporter, luminescence, 24 h; AID 485297; Potency, µM (series often up to 9.22 µM), without a hit: top-dose activation, negative = inhibition, hits mostly activators; 320,000 tested, 2.8% active; note: % of control where 0% means no effect; nearly all actives have a fitted effect of over 60% in size
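Huh7 cells stably carrying Rab9 promoter–luciferase reporter, plated 1500 cells/well, compound added after 2 h and incubated 24 h at 37 °C; luciferase luminescence then read after 10 min with detection reagent.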
FLuc modulator – counter-screen for miR-21 project: firefly luciferase inhibitors or activators. purified FLuc, Km substrates, luminescence inhibition. 360,000 tested, 6.9% active. Potency, µM (top dose mostly 57.5 µM), for inactives: at the highest dose activity change, negative = inhibition, actives largely listed as inhibitors. P08659;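 note: plate controls were vehicle for no effect and reference inhibitor for full effect; nearly all actives have a fitted effect of over 55% in size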
Target sequence (P08659 whole entry, looked up): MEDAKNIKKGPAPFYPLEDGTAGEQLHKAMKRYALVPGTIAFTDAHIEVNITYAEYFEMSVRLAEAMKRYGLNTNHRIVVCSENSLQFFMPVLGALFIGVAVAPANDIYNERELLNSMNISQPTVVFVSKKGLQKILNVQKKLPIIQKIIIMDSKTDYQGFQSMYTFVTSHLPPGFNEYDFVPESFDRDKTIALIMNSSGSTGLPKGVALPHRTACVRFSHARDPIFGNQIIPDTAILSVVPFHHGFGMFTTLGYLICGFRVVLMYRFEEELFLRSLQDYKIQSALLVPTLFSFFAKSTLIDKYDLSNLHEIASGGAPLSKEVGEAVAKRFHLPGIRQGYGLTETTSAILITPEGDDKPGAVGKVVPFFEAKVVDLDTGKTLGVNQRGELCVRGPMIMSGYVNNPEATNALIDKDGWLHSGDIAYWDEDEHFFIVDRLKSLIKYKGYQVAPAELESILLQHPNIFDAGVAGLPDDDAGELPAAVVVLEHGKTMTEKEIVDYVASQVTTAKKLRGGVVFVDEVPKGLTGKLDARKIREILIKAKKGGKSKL
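Purified P. pyralis luciferase (10nM final) with 10uM D-luciferin and 10uM ATP (Km levels) in 50mM Tris acetate pH 7.5, 10mM Mg acetate, 0.01% Tween-20, 0.05% BSA; qHTS 6-point titration, ~60 µM downward; luminescence read.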
Luc counter – counter-screen: inhibitors of Kinase-Glo firefly luciferase; Q27757; Kinase-Glo luciferase, ATP luminescence, 8 min; Potency, µM (series often up to 38.3 µM), without a hit: at the top dose activity change, negative = inhibition, most hits filed as inhibitors; 200,000 tested, 0.28% active; AID 1379; note: % is set by controls: 0 for no effect and ±100 for the full control effect; nearly all actives have a fitted effect of over 60% in size
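Compound is pinned into ATP-containing buffer (10 uM ATP, imidazole pH 7.2, 7 mM MgCl2). Kinase-Glo luciferase reagent is then added. Light output is recorded following an 8-min room-temperature incubation.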
* marks the source's active call; other numbers are inactive results; ? = inconclusive; . = no result given; [ ] = remark or other dose. Hits are enriched below; roughly 7.3% of the tested compounds scored in any of these assays. Calls come from the whole dose curve; as a rule, active = well fitted curve in the direction sought with a large enough effect; inconclusive = small, poorly fitted or top-dose-only effect, or another doubt; inactive = no such curve, though single readings can be large; an effect the other way counts as inactive or inconclusive. Potency is the fitted concentration of half-maximal effect.

SMILES	SMN2 splice enh	NPC1 prom act	Rab9 prom act	FLuc modulator	Luc counter
C=CCn1c(C)csc1=Nc1ccc(C(C)=O)cc1	-17%	?	?	19µM*	2%
O=C(NC12CC3CC(CC(C3)C1)C2)c1ccc(-c2ccc(Cl)cc2)o1	16µM*	?	3.2µM*	?	2%
Cc1cccc(N2CCN(S(=O)(=O)c3ccc(F)c(C(=O)Nc4ccc(C(C)C)cc4)c3)CC2)c1C	.	.	.	2%	.
COc1ccccc1Nc1nc(C2(C)CCC(=O)O2)cs1 (stereo unspecified)	14%	16%	22%	15µM*	1%
O=C(O)c1cccc(N2C(=O)/C(=C/c3ccc([N+](=O)[O-])cc3)C=C2c2ccccc2)c1	-15%	0%	7%	24µM*	-7%
CC1=NN(C(N)=S)C(=O)C1N=Nc1c(C)cc(C)cc1C (stereo unspecified)	-26%	-1%	26%	?	1%
CCCc1ccc2oc(C(=O)N3CCC[C@H]3CO)c(C)c2c1	.	6.3µM*	3.2µM*	11µM*	.
O=C(CSc1ncc(-c2ccccc2)[nH]1)Nc1cccc(C(F)(F)F)c1	1%	.	.	?	.
COc1cc(SSc2cc(OC)cc([N+](=O)[O-])c2N)c(N)c([N+](=O)[O-])c1	.	-2%	0%	8.5µM*	.
CCn1c(-c2cc(-c3cccc(OC)c3)nc3ccccc23)n[nH]c1=S	2%	-2%	-1%	24µM*	-4%
CCC(=O)c1ccc(CCCCCC(=O)O)s1	.	13%	4%	9.5µM*	-2%
O=C(Nc1cc2c3c(c1)CC(=O)N3CCC2)c1ccc(F)cc1	.	1%	-5%	?	.
Cc1ccc2nc(-c3ccc(NC(=O)CSc4nccc(=O)[nH]4)cc3)sc2c1	8.9µM*	1.4µM*	0.4µM*	2.7µM*	-3%
O=c1cc2[nH]c3ccccc3c(=O)n2nc1-c1ccccc1	22%	?	?	19µM*	-3%
Cc1noc(/C=C/c2ccccn2)c1[N+](=O)[O-]	.	-29%	-16%	?	.
CCN(CC)c1ccc(/C=N/NC(=O)c2ccc3nc[nH]c3c2)cc1	.	3%	0%	19µM*	.
C=CCC1(CC=C)CCCN1C(=O)c1cc(COc2ccc(C)nc2)on1	.	-24%	-29%	19µM*	.
CCCn1cnc2c(SCC(=O)O)nc(N)nc21	-15%[9.22 µM]	.	.	.	-2%[7.66 µM]
N/C(=N\OC(=O)c1ccc(Cl)c([N+](=O)[O-])c1)c1ccccc1	.	-5%	28%	12µM*	.
Nc1c(-c2ccccc2)c(CN2CCOCC2)nn1-c1ccccc1	5%	2%	3%	0%	0%
COC(=O)c1cnn2c(C)c(Cc3c(C)cc(C)cc3C)c(C)nc12	.	.	.	-1%	.
CCOC(=O)CNC(=O)CSc1nc(-c2ccc(C)cc2)ns1	2%	7%	16%	12µM*	-3%
COc1ccc(O)c(-c2cc(-c3cccc(Br)c3)n[nH]2)c1	28%	?	?	19µM*	-5%
O=C(c1cc(-c2cccc(O)c2)on1)N1CCCCCC1	.	?	-1%	8.5µM*	.
Nc1nc2ccccc2n1C(=O)c1ccccc1	1.6µM*	?	0.35µM*	0.76µM*	11µM*
SMILES	SMN2 splice enh	NPC1 prom act	Rab9 prom act	FLuc modulator	Luc counter
CCOc1ccc(NC(=O)N2CCN(C(=O)c3nsc4ccccc34)CC2)cc1	.	.	.	2%	.
CCn1cc([N+](=O)[O-])c(C(=O)NCc2ccc3c(c2)OCO3)n1	.	2%	-1%	3%	.
CCc1ccc(/C=N/NC(=O)c2nnn(-c3nonc3N)c2C(C)C)cc1	.	-5%	-7%	2.4µM*	.
CCOc1cccc(C(=O)N(Cc2ccc(F)cc2)Cc2ccco2)c1	-12%	.	.	-17%	.
C(=N\Nc1nc2ccccc2[nH]1)/c1ccccn1	.	?	?	0.34µM*	13µM*
Cc1ccc2oc(-c3cccc(NC(=O)c4sc5c([N+](=O)[O-])cccc5c4Cl)c3)nc2c1	7%	.	.	-8%	.
CCCCOC(=O)c1ccc(N)cc1	28%	21%	15%	?	-3%
CCS(=O)(=O)Nc1ccc(C2=NN(C(=S)Nc3ccccc3)C(c3ccco3)C2)cc1 (stereo unspecified)	?	16%	15%	?	-1%
Cc1nn2c(-c3ccncc3)nnc2c2ccccc12	?	0%	-3%	0%	-5%
CC(/C=N/NC(=O)Cc1cc(=O)[nH][nH]1)=C\c1ccccc1	-13%	-3%	-11%	15µM*	-7%
COc1ccc(N2CCN(c3c4c(nc5nncn35)CCC4)CC2)cc1	-45%	.	.	-9%	.
CCCc1cc(C(=O)Nc2c(C)nn(Cc3c(Cl)cccc3Cl)c2C)no1	?	.	.	4%	.
O=C(NCCN1C(=O)C2C3C=CC(C3)C2C1=O)Nc1ccccc1 (stereo unspecified)	-13%	3%	1%	-6%	6%
Cc1ccc(-c2nc3ccccc3nc2NN)cc1	.	6%	?	1.3µM*	.
CC(=O)Nc1ccc(NC(=O)c2ccco2)cc1	18µM*	22%	?	?	14%
C/C(=N/NC(=O)c1ccc(C)s1)c1cccnc1	.	26%	?	19µM*	.
COc1cccc(Nc2nnc(SCc3nc4ccccc4s3)s2)c1	-11%	?	?	13µM*	-2%
CCCCCCOC(=O)c1ccc(N)cc1	.	?	?	11µM*	.
Cc1ccc(-c2cc(C(=O)Nc3nccs3)c3ccccc3n2)o1	-34%	-3%	-4%	11µM*	-8%
Cc1csc(NC(=O)CCC(=O)c2cccs2)n1	-13%	6%	7%	-13%	-4%
Nc1ccc2oc(=O)c3ccccc3c2c1	14µM*	?	?	-19%	7%
COc1ccc(NC(=O)CSC2=Nc3ccccc3C3=NC(CCC(=O)NCc4ccc(F)cc4)C(=O)N23)cc1Cl (stereo unspecified)	-8%	.	.	-2%	.
COc1ccc(-c2nn(-c3ccccc3)cc2CNCc2cccnc2)c(F)c1	.	0%	0%	?	-1%
COc1ccc(C(=O)Nc2nnc(C(C)C)s2)cc1OC	28%	.	.	.	.
Clc1ccc(C2Nc3cccc4cccc(c34)N2)cc1Cl	.	26%	16%	24µM*	.
SMILES	SMN2 splice enh	NPC1 prom act	Rab9 prom act	FLuc modulator	Luc counter
O=C(c1ccccc1)n1c(=S)nc2ccccn21	.	1µM*	3.5µM*	0.43µM*	.
COc1cc(-c2ccccc2)nc2ccccc12	-43%	-2%	7%	-13%	6%
CCN1CCN(C(=O)C2(NC(=O)Nc3ccccc3Cl)CCCCC2)CC1	-19%	-6%	-2%	6%	-1%
O=C(CCCN1C(=O)/C(=C/c2ccccc2Cl)SC1=S)N1CCCC1	.	-12%	-26%	?	.
CCCc1cc(=O)n2c(nc3ccccc32)[nH]1	?	16%	?	17µM*	-4%
COc1ccc(C(=O)/C=C/c2ccc(F)cc2)c(OC(=O)c2ccc([N+](=O)[O-])cc2)c1	4%	12%	-2%	9.5µM*	2%
CC1Oc2ccccc2C=C1/C=N/NC(=O)[C@@H](C)NC(=O)OC(C)(C)C (stereo partly specified)	.	-3%	0%	-22%	.
